Assay results as given in ChEMBL document CHEMBL4513216, “Probing the Open Global Health Chemical Diversity Library for Multistage-Active Starting Points for Next-Generation Antimalarials” (ACS Infect Dis, 2020).
The whole screen tested about 68,000 compounds, of which about 2,700 (4%) showed an effect of 50% or more. The entries come from a sample that favours strong results as a whole.

Test system: Plasmodium berghei
Test: Screen against P. berghei liver stage (PbLuc), transformed with Luciferase, at 2uM
Assay type: functional, HepG2
Details: tested at 2 uM

SMILES	INHIBITION [%]
COc1ccc(-c2ccc(C(=O)NCCCC(N)=O)c(F)c2)c(F)c1	53.81
Cc1ccc(C(=O)N2CCC(Oc3ccc(C)c(C)c3)CC2)c(=O)[nH]1	-37.2
Cc1ccccc1CNC(=O)CN1CCN(Cc2nccn2C)CC1	-34.45
O=C(NCc1nnc2ccccn12)N1CCOC(c2cccs2)C1 (configuration not stated)	50.46
FC(F)(F)CCc1ccnc(NCc2csc(N3CCOCC3)n2)n1	-17.11
Cc1cc(C[S+]([O-])CC(=O)Nc2c(C)cccc2C)no1 (configuration not stated)	51.21
C/N=C1\c2cc3cc(OC)ccc3n2CCN1Cc1ccccc1	-2.66
CCNC(c1ccc(C(C)C)cc1)c1cccnc1 (configuration not stated)	58.05
O[C@H]1CCN(CC2CC2)[C@H]1Cc1ccncc1	55.7
CN(C)C(=O)c1cc2c(s1)CCN(C(=O)CCCN1CCCCC1)C2	17.2
CN(C(=O)c1cn(C)cn1)[C@@H]1CCC[C@@H](Oc2ccccc2)[C@@H]1O	32.81
CN1C(=O)C2(CCN(CC3CC3)CC2)c2ccccc21	1.42
Cc1cccnc1NC(=O)c1ccc(-n2cncn2)nn1	9.92
O=C(CSc1nnc(N2CCOCC2)s1)NCc1cccs1	44.98
CCC(NC(=O)c1cnc(N(C)C)nc1C)c1ccncc1 (configuration not stated)	57.34
O=C(Cc1ccccc1Cl)NCCN1CCC(c2cccs2)CC1	28.43
Cc1noc(C)c1CNCC1COCc2c(-c3ccoc3)nnn2C1 (configuration not stated)	22.84
O=C(NCCNCc1cccc2c1OCCCO2)C1CCCC1	77.72
Nc1ncc(C(=O)N2CCCC(N)CC2)c(-c2ccccc2)n1 (configuration not stated)	50.91
Cc1cc2n(n1)CCN(c1nc(N(C)C)nc3c1CCNC3)C2	15.46
Cc1nccn1-c1ccc(NC(=O)C2CCCN2Cc2ccoc2)cc1 (configuration not stated)	29.13
Cc1ccc(C(=O)N2CCC3(CC2)CN(CCN(C)C)C(=O)O3)c(F)c1	57.34

SMILES	INHIBITION [%]
CNC(=O)[C@@H]1[C@@H](c2ccccc2)CN2CCN(Cc3ccco3)C[C@H]12	-0.14
Cc1ccc(OCCN2CCN(Cc3cnn(CCO)c3)CC2)cc1	-72.55
CN(Cc1ccccc1)CC(O)Cn1cnc2ccc(Br)cc2c1=O (configuration not stated)	-12.19
CCC(=O)NCC(=O)NCC(C)(C)c1cccc(Br)c1	15.2
Cn1ccc(CN2CCC(NC(=O)NC3CCCCC3)CC2)cc1=O	54.85
COCc1ccccc1NC(=O)[C@@H]1CCCN1C(=O)c1ccco1	1.86
CN(C)C(=O)N1CC[C@@H](O)[C@@H]1Cc1ccccc1	48.52
CN(CC(=O)NCc1ccccn1)C1CCCN(c2cccnn2)C1 (configuration not stated)	-117.12
CCC1CN(C)c2ccccc2CN1C(=O)c1c[nH]c(=O)cc1C (configuration not stated)	42.8
O=c1c(=CS(=O)(=O)Nc2ccc(Br)cc2)[nH]c(=O)n2cccc12	-42.73
CC(C)[C@@H]1CN(Cc2cnc(C3CCCCC3)nc2)C[C@H]1N(C)C	-1.57
CN1CC2(CCN(C(=O)COc3ccc(Cl)cc3Cl)CC2)OC1=O	16.37
COCCN1CCCC(O)(CN2CCN(c3ncccc3C)CC2)C1=O (configuration not stated)	75.47
COc1c(C2CCCN2C(=O)c2cnc[nH]2)c(C)nn1C (configuration not stated)	-7.41
COc1ncc(CN(C)C(C)c2cccnc2)cn1 (configuration not stated)	40.8
Clc1ccc(C2(CNC3=NCCN3)CC2)cc1	53.98
COc1cccc(C2c3c(n[nH]c3C)N=C3COC(=O)C32)c1O (configuration not stated)	63.46
COCC(=O)Nc1nn(Cc2ccc(F)cc2)cc1Cl	-20.28
C=c1ccoc1=C1NN=C(CNCCn2cc(C)cn2)O1	32.63
Cc1cc(C(=O)N2CC[C@@H](O)[C@@H]2Cc2ccccc2)no1	19.42
O=C(Cn1cnc(-c2cccs2)cc1=O)Nc1cccnc1	-8.7
Cc1ncncc1C(=O)N1CCCN(Cc2ncc(Cl)n2C)CC1	-16.3

SMILES	INHIBITION [%]
CC(C)N1[C@@H](C(=O)NCC2CC2)C[C@@H]2CN(Cc3ccco3)C[C@@H]21	28.2
Cn1ccnc1CN1CCCN(C(=O)c2ccc3[nH]nnc3c2)CC1	-56.99
Clc1cnccc1N1CCCC2(CCCOC2)C1 (configuration not stated)	48.73
COCCCNc1ncc(-c2cccc(F)c2)c(-c2nccn2C)n1	-18.57
c1cc(CN2CCC3(CCOCC3COCC3CC3)CC2)ccn1 (configuration not stated)	50.17
CC(C)S(=O)(=O)NC(=O)c1cc(-c2cccc(Cl)c2)no1	38.67
O=C(O)CSc1nnc(-c2cn[nH]c2)n1-c1ccccc1Cl	37.77
COc1ccnc(N2CCN(CC(O)CN3CCOCC3)CC2)n1 (configuration not stated)	58.05
CC(NCCN1CCN(C(=O)C2CCCC2)CC1)c1ccccn1 (configuration not stated)	-21.99
CN(C)C(c1ccccn1)C1CCC(CNC(=O)CC2CCCC2)CC1 (configuration not stated)	0.64
Cc1ccc(-c2cc(CS(=O)(=O)NC3CCCNC3=O)on2)cc1 (configuration not stated)	42.79
O=C(NCCCc1ccco1)c1ccc(N2CCOCC2)cc1	-89.85
O=C(c1ccc[nH]1)N1CCOCC2(C1)CN(c1ccccc1)C(=O)CO2 (configuration not stated)	-15.09
CC(NCC1CCN(CCO)CC1)c1cccnc1 (configuration not stated)	-4.09
CS(=O)(=O)CC1CCCN(C(=O)Cn2cccc(C(F)(F)F)c2=O)C1 (configuration not stated)	33.96
COCCCNc1c(C#N)c2c(c3nncn13)CN(C)CC2	52.23
Cc1cc(C(=O)NC(CC(C)C)C(=O)Nc2cc[nH]n2)c(C)o1 (configuration not stated)	-36.72
CCN1CC(COC(=O)c2ccc(Br)cc2F)CC1=O (configuration not stated)	17.86
COc1cc(N2CCC3(CC2)CC(N2CCOCC2)CO3)ncn1 (configuration not stated)	34.24
CCCN1CCC(C(=O)NCCN(CC)c2ccccc2C)CC1	-5.9
CCCC1(CO)CCCN(C(=O)CNC(N)=O)C1 (configuration not stated)	3.49
CCc1cc(CNC(=O)N2Cc3ccccc3N(C)CC2C)on1 (configuration not stated)	61.01

SMILES	INHIBITION [%]
CCCS(=O)(=O)N1CCCC1c1cccc(N(C)C)c1 (configuration not stated)	-46.3
CC(=O)N1CCCN(C(=O)NCCNc2cnccn2)CC1	64.71
CCn1cc(S(=O)(=O)NC2CCCN(CCCc3ccccc3)C2)cn1 (configuration not stated)	7.21
Cc1ccc(OC2CCN(S(=O)(=O)N(C)C)CC2)nc1	15.75
CCN(C)C[C@@H]1CN(S(=O)(=O)c2ccc(OC)cc2)C[C@@H]1CO	76.82
O=C(c1ccc(F)c(Cl)c1)N1C[C@H]2CC[C@@H](C1)N(Cc1ccccc1)C2	-38.33
Cc1nccc(NCc2cncc3c2CCN(CC2CC2)C3)n1	25.86
O=C(NCc1cc(N2CCOCC2)ncn1)c1cccc(CO)n1	-15.77
COCCNC(=O)C1CN(Cc2ccncc2)Cc2ccnn2C1 (configuration not stated)	-15.71
CCc1ccc(CN2CCCn3c(nc(Cn4ccnc4)cc3=O)C2)o1	54.56
NC1(C(=O)NCCC2CN(Cc3ccco3)CCO2)CCCC1 (configuration not stated)	18.98
CC(C)n1nccc1NC(=O)NCCc1nc2ccc(F)cc2n1C	2.9
Cc1ccc(N2CCCC(N(C)Cc3cc(C)no3)C2)nn1 (configuration not stated)	75.47
Cn1ncnc1CNC1CCc2cc(Cl)ccc21 (configuration not stated)	74.44
Cc1nc(C)n(CC2CCCN(c3ncnc4ccsc34)C2)n1 (configuration not stated)	-20.93
COc1ccc2[nH]c3c(c2c1)CN(c1cc(NCCO)nc(N)n1)CC3	13.24
c1ccc(O[C@H]2COCCN(CC3CC3)C2)cc1	20.5
CCN1CCOCC2(CCCN(C(=O)c3cccc(O)c3)C2)C1 (configuration not stated)	24.36
Cc1nc(C2CCCN2CCCc2nc3ccccc3o2)no1 (configuration not stated)	17.19
CCO[C@@H]1CCN(C(=O)c2ccc[nH]2)[C@@H]1Cc1cnn(C)c1	5.28
COc1ccc(N2CCN(C(=O)NC(C)c3nncn3C)CC2)cc1 (configuration not stated)	-11.34
CC(NC(=O)CCn1cccn1)c1cccs1 (configuration not stated)	-38.35

SMILES	INHIBITION [%]
O=C1Nc2ccccc2CC12CCCN2Cc1ccc(C(F)(F)F)cc1 (configuration not stated)	-27.83
CCCc1ccc(C(=O)N2Cc3c(Cn4ccnc4)nn(C)c3C2)cc1	1.81
O=C(c1cccs1)N1CC[C@H]2C[C@@H](c3nnc(C4CC4)o3)O[C@@H]2C1	31.41
c1ccc(N2CCCC3(COCCN(c4nccs4)C3)C2)nc1 (configuration not stated)	-29.98
CC(C)CNC(=O)CNC(=O)c1nc(Cc2c(Cl)cccc2Cl)no1	-2.09
c1coc(-c2nc(CN3CCn4c(nnc4C4CC4)C3)cs2)c1	39.65
Cc1cc(=O)[nH]c(=O)n1COCCOCc1ccccc1	30.48
O=C(N1CCCC1)N1CCC[C@]2(C[C@@H](OCc3ccncc3)CO2)C1	-12.23
CO[C@@H]1CO[C@@]2(CCCN(C(=O)C3CC=CC3)C2)C1	-29.49
O=C(c1ccc(O)nc1)N1CCN(C(=O)c2ccc(F)cc2F)CC1	19.06
Cc1ccc(NC(=O)C2=CN=S=N2)cc1	25.51
CO[C@H]1CO[C@@]2(CCCN(S(=O)(=O)c3ccccc3)C2)C1	-1.81
COc1ccc(-c2nnc(SC(C)C(=O)NC(C)(C)C)[nH]2)c(OC)c1 (configuration not stated)	-42.16
CCN(CC)C(CNC(=O)c1ccc(-n2cncn2)cc1)c1ccsc1 (configuration not stated)	-12.13
Cc1c(C(C)NC2CCOCC2)cnn1-c1ccc(F)cc1F (configuration not stated)	69.67
CC(C)Oc1cc(N2CC[C@H](CO)[C@@H](O)C2)nc(N)n1	-1.63
Cc1nnc2n1CCN(C(=O)CN1C(=O)CSc3ccccc31)C2	-14.79
O=C(c1ccn(-c2cccc(F)c2)n1)N1CCN(CCO)CC1	19.12
CCN1CCCC1CN(Cc1cc[nH]n1)CC1CCN(CCOC)CC1 (configuration not stated)	18.63
